In the library only some 0.43% were active in any assay of this set; here they are far more common.
MLL CXXC-DNA inh: qHTS Fluorescence Polarization Assay for Inhibitors of MLL CXXC domain - DNA interaction; Histone-lysine N-methyltransferase 2A (Homo sapiens), Q03164; MLL-CXXC / FITC-HOXA9 DNA fluorescence polarization; 0.037% of 290,000 active; AID 2662, 2010; Potency, µM (titrated, usually from 115 µM), hits mostly inhibitors; active = well fitted inhibition curve with a large enough effect in the polarisation, with a control signal flat, not every such curve was filed as active; inconclusive = small, poorly fitted or top-dose-only effect, or effect the other way, or a change in a side signal; inactive = no such curve, though single readings can be large or run the other way; the % refers to the polarisation
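Steps: dispense CXXC domain solution (7 uM) → pin compounds or unlabeled HOX-A9 DNA control → 5 min ambient → add FLSN-HOX-A9 solution (50 nM) → spin → 30 min ambient → fluorescence polarization. Tris pH 7.5/NaCl/DTT/BSA buffer.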
Tb PFK inh-1: qHTS Assay to Find Inhibitors of T. brucei phosphofructokinase; 0.17% of 330,000 active; T. brucei PFK, ADP-Glo luminescence; ATP-dependent 6-phosphofructokinase (Trypanosoma brucei brucei), O15648; Potency, µM (series often up to 57.5 µM), hits mostly inhibitors; note: nearly all actives have a fitted effect of over 60% in size
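Compounds were pin-transferred as a titration series up to 57 uM into substrate buffer (0.5 mM F6P, 0.1 mM ATP, pH 8.0), then 1.25 nM PFK was added and reactions ran 45 min before ADP-Glo detection.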
RGS12 GoLoco inh: qHTS Assay for Inhibitors of RGS12 GoLoco Motif Activity (Red Fluorophore). Guanine nucleotide-binding protein G(i) subunit alpha-1 (Homo sapiens), P63096. Gai1:RGS12 GoLoco peptide FP, rhodamine, 10 min. Potency, µM (titrated, usually from 61.6 µM), most hits filed as inhibitors. 0.44% of 230,000 active. AID 880, 2007; active = well fitted inhibition curve with a large enough effect, not every such curve was filed as active; inactive = no such curve, though single readings can be large or run the other way; note: nearly all actives have a fitted effect of over 30% in size
Target sequence (P63096 whole entry, looked up): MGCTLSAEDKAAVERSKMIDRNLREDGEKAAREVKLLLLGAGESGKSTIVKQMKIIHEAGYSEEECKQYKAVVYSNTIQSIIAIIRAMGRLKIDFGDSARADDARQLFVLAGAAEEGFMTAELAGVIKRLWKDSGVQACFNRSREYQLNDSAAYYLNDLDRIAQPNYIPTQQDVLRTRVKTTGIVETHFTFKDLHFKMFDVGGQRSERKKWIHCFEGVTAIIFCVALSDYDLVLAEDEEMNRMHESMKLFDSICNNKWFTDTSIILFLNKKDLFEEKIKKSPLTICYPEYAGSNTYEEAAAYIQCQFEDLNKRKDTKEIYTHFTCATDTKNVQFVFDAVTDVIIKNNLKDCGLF
Menin-MLL FL inh: qHTS Assay for Inhibitors Targeting the Menin-MLL Interaction in MLL Related Leukemias: Competition With Fluorescein Labeled MLL-derived Peptide. Fluorescence polarization, fluorescein-MLL peptide displacement from menin. FP activity change, % at 61.4 µM. 290,000 tested, under 10 active. AID 1766, 2009; active = well fitted curve in the direction sought with a large enough effect in the polarisation, not every such curve was filed as active; inconclusive = small, poorly fitted or top-dose-only effect, or effect the other way, or a change in a side signal; inactive = no such curve, though single readings can be large or run the other way; the % refers to the polarisation
Menin MLL FP TR: qHTS Assay for Inhibitors Targeting the Menin-MLL Interaction in MLL Related Leukemias: Competition With Texas Red Labeled MLL-derived Mutant Peptide. O00255. AID 1768, 2009. 0.23% of 270,000 active. Potency, µM (titrated, usually from 61.6 µM), most hits filed as inhibitors. Menin + Texas Red MLL mutant peptide, fluorescence polarization; active = well fitted inhibition curve with a large enough effect in the polarisation, with a control signal flat, not every such curve was filed as active; inconclusive = small, poorly fitted or top-dose-only effect, or effect the other way, or a change in a side signal; inactive = no such curve, though single readings can be large or run the other way; the % refers to the polarisation
Tb PFK KinaseGlo: Tb PFK orthogonal confirmatory assay using ATP depletion (Kinase-Glo Plus) as an alternative measure of Tb PFK activity: Hit Validation; shares compounds with Tb PFK inh-1; 47% of 1,100 active; Potency, µM (top dose mostly 57.5 µM); Tb PFK enzyme, ATP depletion, Kinase-Glo Plus luminescence; AID 504636, 2011; calls by dose curve; note: nearly all actives have a fitted effect of over 60% in size
Tb PFK inh-2: Inhibitors of T. brucei phosphofructokinase: Hit Validation; purified T. brucei PFK, ADP-Glo luminescence, 45 min; shares compounds with Tb PFK inh-1; 41% of 1,100 active; Potency, µM (highest dose often 57.5 µM), actives largely listed as inhibitors; AID 504637, 2011; note: nearly all actives have a fitted effect of over 60% in size
Hits are given with their value; - = inactive; ? = inconclusive; . = no result given; [ ] = remark or other dose. Unless noted, calls come from the whole dose curve; as a rule, active = well fitted inhibition curve with a large enough effect; inconclusive = small, poorly fitted or top-dose-only effect, or effect the other way; inactive = flat fitted curve, though single readings scatter.

SMILES	MLL CXXC-DNA inh	Tb PFK inh-1	RGS12 GoLoco inh	Menin-MLL FL inh	Menin MLL FP TR	Tb PFK KinaseGlo	Tb PFK inh-2
O=C(O)CC/C=C\CC[C@@H]1[C@@H](N2CCCCC2)[C@@H](O)C[C@@H]1OCc1ccc(-c2ccccc2)cc1	-	.	.	-	-	.	.
N=C1SCC(=O)N1c1ncc(Cc2cccc(Cl)c2)s1	-	?	-	-	?	24µM	?
CC[C@@]1(C(=O)OC)N[C@H](CN(C)C(=O)Nc2ccc(Cl)cc2)[C@@H]2C(=O)N(Cc3ccccc3)C(=O)[C@@H]21	.	-	.	.	.	.	.
CCC(=O)OCN1C(=O)C=CC1=O	.	.	-[14.2 µM]	.	.	.	.
O=[N+]([O-])c1cc(F)c(N2CCCC2)cc1Br	-	-	-	-	-	.	.
CC(C)NC(=S)NNc1nc2ccccc2s1	-	?	-	-	-	8.5µM	7.6µM
N=c1ccn(Cc2ccc(Cl)c(Cl)c2)cc1	-	1.7µM	-	-	-	2.4µM	5.4µM
O=C(OCc1ccco1)c1ccc(S(=O)(=O)N2CCCCC2)cc1	-	24µM	-	-	-	?	?
COc1ccc(/C=C2\Sc3ccc(C(=O)NCC4CCCO4)cc3N(C)C2=O)cc1 (configuration not stated)	-	-	.	-	-	.	.
CC(C)C[C@@H](N)C(=O)O	-	.	-	-	-	.	.
CCOC(=O)c1c(-c2ccc(OC)cc2)csc1/N=C/C1C(=O)CCCC1=O	-	?	-	?	-	-	-
Cc1ccccc1C(=O)NNC(=O)C(=O)Nc1cccc(Cl)c1C	-	-	-	-	-	.	.
O=C1c2c(O)cccc2C(C2OC(CO)[C@@H](O)[C@H](O)[C@H]2O)c2cc(CO)cc(O)c21 (some centres not stated)	.	-	.	.	.	.	.
Cc1ccccc1NCc1ccc([N+](=O)[O-])s1	-	-	.	-	-	.	.
O=C(O)CCN1C(=O)c2ccc(NC(=O)CCc3ccccc3)cc2C1=O	-	-	.	-	-	.	.
COc1ccc(/C=N\NC(=O)CC(=O)Nc2cccc(Cl)c2)cc1OC	-	-	-	-	-	.	.
COc1ccc(-c2csc(NS(=O)(=O)c3ccc([N+](=O)[O-])cc3)n2)cc1	-	?	-	-	?	-	?
COc1cc(C(=O)OCC(=O)NCc2ccco2)cc(OC)c1OC	-	-	-	-	-	.	.
COc1ccccc1N1CCN(C(=O)C(C)CS(=O)(=O)c2ccc3c(c2)NC(=O)CS3)CC1 (configuration not stated)	-	24µM	.	-	-	6µM	?
Cc1ccc(C2(C)NC(=O)N(CC(=O)Nc3ccc4[nH]c(=O)[nH]c4c3)C2=O)cc1 (configuration not stated)	-	?	-	-	.	.	.
CNc1cc(CSC)nc(SCc2ccc(Cl)c(Cl)c2)n1	-	21µM	-	-	-	5.4µM	8.5µM
Cc1nc(SCc2ccc(Cl)c(Cl)c2)ncc1C(=O)O	-	-	-	-	-	.	.
C=C(C)CN(CC)C(=O)CN1C(=O)NC(C)(c2ccc3ccccc3c2)C1=O (configuration not stated)	-	-	.	-	-	.	.
CC(C)CNC(=S)NC(=O)c1ccc(F)cc1	-	-	-	-	-	.	.
CC(=C\C(=O)O)/C(=C\c1cccc2ccccc12)C(=O)O	-	?	-	-	.	-	-
SMILES	MLL CXXC-DNA inh	Tb PFK inh-1	RGS12 GoLoco inh	Menin-MLL FL inh	Menin MLL FP TR	Tb PFK KinaseGlo	Tb PFK inh-2
O=C(OCc1ccc(Cl)c(Cl)c1)c1cnccn1	-	?	-	-	-	24µM	27µM
Cc1cc(Br)ccc1NC(=O)CN(C)C(=O)CN1C(=O)NC(C)(C2CC2)C1=O (configuration not stated)	.	-	.	.	.	.	.
CC1(C)C(=O)Nc2ccccc2N1C(=O)COC(=O)C1CCCCC1	-	-	-	-	-	.	.
Cc1ccc(NC(=O)C(=O)NNC(=O)c2cccs2)cc1	-	?	-	-	-	-	?
Nc1ncnc2nc(Cl)[nH]c12	.	.	-	-	-	.	.
O=C(O)COc1ccccc1C=NNc1ccc([N+](=O)[O-])cc1S(=O)(=O)Nc1ccc(Cl)cc1	.	19µM	.	.	.	30µM	?
O=c1cc(O)sc2ccccc12	-	-	-	-	-	.	.
O=C(CSc1ccncc1)Nc1ccc(S(=O)(=O)Nc2nccs2)cc1	-	19µM	-	-	-	13µM	27µM
Cn1c(Oc2ccccc2NCc2cc(Br)ccc2O)cc(=O)n(C)c1=O	-	?	-	-	-	19µM	13µM
O=C(NCc1ccc(Cl)c(Cl)c1)c1ccc2c(c1)OCO2	-	24µM	.	.	.	7.6µM	8.5µM
NC(=O)c1cc2ccccc2o/c1=N/NC(=O)c1cccs1	-	?	-	-	-	.	.
O=C(O)c1cccc(N2C(=O)CCC2=O)c1	-	-	-	-	.	.	.
O=c1[nH]sc2ccccc12	-	19µM	-	-	-	21µM	27µM
CC(C)(C)C(=O)[C@H](C(c1ccccc1)N1CCOCC1)N1CCOCC1 (some centres not stated)	.	.	-[14.2 µM]	.	.	.	.
NC(=O)c1sc2nc3c(c(-c4ccco4)c2c1N)CCC3	-	-	-	-	-	.	.
COc1cccc(CNc2ccc(F)c(Cl)c2)c1O	-	-[0.46 µM]	-	?	-	.	.
NOCc1ccccc1	.	.	.	-	-	.	.
CC(=O)NC1=NC(=O)/C(=C/c2cc(C)n(-c3cccc(C(=O)O)c3)c2C)S1	?	?	-	?	-	?	?
O=C1OC(c2cccs2)=N/C1=C/c1ccc(-c2cccc(C(=O)O)c2)o1	-	?	-	?	-	?	?
O=C(CN1CCN(c2cccc(Cl)c2)CC1)NCc1ccccc1	-	-	.	-	-	.	.
Cc1c(Cl)cccc1NC(=O)C(=O)NNC(=O)c1ccccc1F	-	?	-	-	-	-	?
